# Assay results reported in the supplement of paper PMC3334620.
# Whole data set: some 33,000 sequences, median “E-score (-0.5 to 0.5)” near -0.0014, cut for the highest 2% near 0.25. For the sample, the highest values were picked, then their nearest neighbours and some sequences at random.
# Biological target: T1, Cad1 (UniProt P24813)
# T1 sequence: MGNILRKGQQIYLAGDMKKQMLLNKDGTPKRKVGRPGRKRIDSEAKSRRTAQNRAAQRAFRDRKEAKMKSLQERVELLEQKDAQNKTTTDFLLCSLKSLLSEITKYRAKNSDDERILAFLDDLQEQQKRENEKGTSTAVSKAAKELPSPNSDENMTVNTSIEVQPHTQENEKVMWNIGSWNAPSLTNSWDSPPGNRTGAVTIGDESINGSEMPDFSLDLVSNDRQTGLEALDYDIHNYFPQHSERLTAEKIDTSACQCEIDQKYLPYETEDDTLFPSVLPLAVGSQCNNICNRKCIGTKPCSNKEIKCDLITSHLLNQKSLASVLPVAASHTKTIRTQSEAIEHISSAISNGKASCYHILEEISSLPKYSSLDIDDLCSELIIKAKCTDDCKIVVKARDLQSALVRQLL
# Test: PBM E-score (8-mer binding enrichment) (E-score (-0.5 to 0.5)); higher = stronger / more preferred TF binding
# Details: protein concentration: 100 nM; construct: GST-full length
# How it was run: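 Using PURExpress in vitro transcription/translation, GST-tagged yeast transcription factors were made in full-length or DNA-binding-domain form. These were applied at about 100-200 nM to double-stranded universal all-10-mer Agilent arrays, and bound protein was detected with fluorescent anti-GST. Scans were normalised with masliner before the Universal PBM Analysis Suite assigned E-scores to ungapped eight-base words pooled with their reverse complements.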
row,Sequence,PBM E-score
1,AAACTAAG,0.166
2,ATAATCTA,0.185
3,GTTGGAAA,-0.0664
4,CGATCACG,0.273
5,ACTTAATA,0.186
6,GTTATATA,0.232
7,ATATATCA,0.134
8,GTCGATTA,0.115
9,GTGTTAAC,0.168
10,AAGTCTGG,0.105
11,GTTATTGA,0.159
12,CGACCTAG,0.0727
13,AGTTCATG,0.265
14,TATCGCAA,0.22
15,TTGCGCAA,0.258
16,ATTAATCG,0.234
17,GCTATTAC,0.098
18,GATTGTCA,0.117
19,ACTATAGA,-0.00757
20,AATTAGAC,0.0936
21,AACTAGCC,-0.0573
22,CATCCTGC,0.0554
23,GGCCGTTA,0.0668
24,TAAGCTTA,0.378
25,AATCGATC,0.215

row,Sequence,PBM E-score
1,CATGGAAA,0.161
2,TATCAACA,0.0364
3,GGGCCTTA,-0.0621
4,GCCCCAGA,-0.158
5,ACTATATA,0.251
6,GGAAGCGA,-0.0787
7,ATTTAGGA,0.0482
8,TAAACCCA,0.119
9,GCCAGGGA,-0.103
10,CTGACAAG,0.101
11,GTATTAAA,0.0777
12,GATTACGA,0.318
13,GGTTGGTA,0.101
14,GTCAGACA,0.116
15,ACCTGATG,-0.134
16,AGTTAAAA,0.14
17,AGATTACG,0.252
18,AGTAATTA,0.283
19,GATAAGCA,0.154
20,CGTCAAAC,-0.0838
21,AACACAGG,-0.0364
22,GGCTTCAA,-0.139
23,ATATCATA,0.166
24,CCAATTGA,0.0388
25,ACTGACAC,-0.0887

row,Sequence,PBM E-score
1,AAGATGTC,-0.188
2,ACTCGTAG,-0.103
3,AACGCGCG,0.282
4,ATCAATTC,-0.026
5,AGTCGACC,0.107
6,ATGTCTGA,0.129
7,TAATACTA,0.303
8,GCGTTAGC,0.0751
9,TATATGGA,-0.0332
10,AAACGGAA,0.266
11,TATAAGAA,0.0437
12,AACCAATG,0.109
13,CAAGCGCA,0.262
14,AACGATAG,0.0593
15,CATTAGTA,0.304
16,AAGCCATC,0.0891
17,AAGTTGGC,-0.125
18,ATTATCGA,0.107
19,AAATTTGA,0.325
20,GCTTAGCC,-0.148
21,ATTTCGAC,-0.0837
22,AATCCGCG,0.13
23,AATATAGG,0.123
24,ACGCGTCA,0.198
25,ATAGGCGC,0.0733

row,Sequence,PBM E-score
1,AGTAAGCG,0.338
2,TGCCGCCA,0.0461
3,ATGGCCAG,0.273
4,ACGCTCCA,0.0354
5,AGGTAAAC,0.105
6,GCTGACTA,0.335
7,GTTACAAA,0.223
8,AGACTTGA,-0.0266
9,GTCTACAC,0.0321
10,CTATATAG,0.0376
11,AATAATAT,0.208
12,TGTATACA,0.272
13,AAGCTCGA,0.263
14,CTGCATTA,0.014
15,AATATTAT,0.194
16,GTAATATA,0.327
17,ATTAGATC,0.03
18,ATCCGTTC,0.229
19,TGCTGACA,0.334
20,CAACGAAA,0.162
21,CGACGTTC,-0.265
22,CAACGCGC,0.311
